The text below walks through data of PubChem BioAssay.

Assay [1] in a line: compound effects on lung adenocarcinoma cell viability – A549, calcein-AM fluorescence, 48 h, basal, profiling panel (AID 1162). Particulars: higher = more signal.
Assay [2] in a line: compound effects on differentiated 3T3-L1 adipocyte viability – cell-based, 3T3-L1 adipocytes, calcein-AM fluorescence, 48 h, basal, profiling panel (AID 1163). Particulars: 3T3-L1 adipocytes viability, higher = more signal.
A short description of assay [3]: compound effects on hepatocellular carcinoma cell viability – HepG2, calcein-AM fluorescence, 48 h, basal, profiling panel (AID 1164). As to conditions: higher = more signal.
Assay [4] is described as follows: compound effects on multiple myeloma cell viability – MM1S, calcein-AM fluorescence, 48 h, basal, profiling panel (AID 1165). As to conditions: higher = more signal.
Assay [5] is described as follows: calcein-AM signal in unstimulated myeloma cells – cell-based, calcein-AM fluorescence, 48 h, PK04 Diversity Set, profiling panel (AID 1166).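 Note: cells grown under basal conditions without added stimulus.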 Particulars: RPMI8226 myeloma viability, higher = more signal.
Assay [6] can be described thus: JC-1 mitochondrial signal, unstimulated HepG2 cells – cell-based, JC-1 fluorescence, 24 h, 100 nL compound, profiling panel (AID 1167). Particulars: HepG2 mitochondrial potential, higher = more signal.
Assay [7] is described as follows: JC-1 mitochondrial signal, unstimulated adipocytes – cell-based, JC-1 fluorescence, 3T3-L1 adipocytes, 24 h, 100 nL compound, profiling panel (AID 1168). Particulars: JC-1 mitochondrial fluorescence, higher = more signal, called active from +8 up or from −8 down.
Assay [8] can be described thus: JC-1 mitochondrial signal, unstimulated myeloma cells – cell-based, JC-1 fluorescence, RPMI8226, 24 h, 100 nL compound, profiling panel (AID 1169). Particulars: JC-1 mitochondrial potential fluorescence, higher = more signal.
Assay [9] is described as follows: JC-1 mitochondrial signal, unstimulated MM1S myeloma – cell-based, JC-1 fluorescence, 24 h, 100 nL compound, profiling panel (AID 1170). Particulars: MM1S mitochondrial potential, higher = more signal.
A short description of assay [10]: resazurin metabolic signal in A549 cells – cell-based, resazurin fluorescence, 24 h, PK04 Diversity Set, profiling panel (AID 1171). Particulars: A549 viability, higher = more signal, called active from +8 up or from −8 down. (In general: Alamar Blue is a resazurin reagent that responds to reducing activity.)

Activity calls are given as the source filed them.
Note: test concentration not given here.

For `C=CCN1C(=O)[C@]2(O[C@H](CCn3cc(CCO)nn3)[C@@H]([Si](C)(C)c3ccc(OC)cc3)[C@@H]2C)c2cc(N3CCOC3=O)ccc21`, the z-score was 0.0694 in assay [1]; 0.654 in assay [2]; -0.316 in [3]; -2.64 in assay [4]; -1.37 in assay [5]; 0.464 in [6]. The z-score in [7] is -0.0813 (inactive); in assay [8] it was -0.585; in assay [9], -0.539; in assay [10], 0.333 (inactive).
Turning to `CCCC[C@H]1OB(O)C[C@H]2C1=C(C)C[C@H]1C(=O)N(C)C(=O)[C@H]12`, the z-score in assay [1] is -0.203; in [2] it was -0.623; in assay [3], -1.02; in assay [4], -2.27; in assay [5] it was -0.848; in [6] it was -1.79. For the same compound, the z-score in [7] is -0.467 (inactive); in [8], 0.391; in [9] it was 0.203; in assay [10] it was -0.794 (inactive).
In the case of `COC(=O)C1(C)C=C2C(=C(c3ccccc3)C(=O)C2C)CN1` (stereo not given), the z-score is -1.3 in [1]; -0.492 in [2]; -1.26 in assay [3]; -0.671 in [4]; -1.49 in assay [5]; -1.68 in assay [6]. The z-score in [7] was -2.71 (inactive); in [8] it was 0.2; in [9], -0.933; in assay [10], -0.72 (inactive).
Take `O=C1O[C@@H](c2ccccc2)[C@@H](c2ccccc2)N2[C@@H](c3ccccc3OCCO)[C@]3(C(=O)Nc4ccc(C#CCCO)cc43)[C@@H](C(=O)O)[C@H]12`: the z-score in assay [1] is -0.622; in assay [2] it was 1.78; in assay [3], -0.173; in assay [4], -1.43; in assay [5], -1.98; in assay [6], 0.259. For the same compound, the z-score is -0.881 (inactive) in assay [7], -0.231 in assay [8], -0.641 in assay [9] and -0.0647 (inactive) in [10].
For `COCC1=C2[C@@H](CCc3ccccc3)OB(O)C[C@@H]2n2c(=O)n(-c3ccccc3)c(=O)n2C1`, the z-score is -0.0316 in [1]; -0.174 in assay [2]; 0.602 in assay [3]; -0.0123 in assay [4]; -0.412 in [5]; -1.83 in [6]. The z-score in assay [7] was 0.619 (inactive); in [8], 0.164; in assay [9], 0.368; in assay [10], -0.566 (inactive).
In the case of `COC(=O)[C@H](C)NC(=O)CCC1CC(OC(=O)NCCc2ccc(F)cc2)CC2(CCCC(COC(=O)NCCc3ccc(Cl)cc3)O2)O1` (stereo not given in full), the z-score in [1] was 0.98; in assay [2], -0.154; in [3] it was 0.649; in assay [4] it was -1.14; in assay [5], -0.227; in assay [6], 0.341. The z-score was 0.313 (inactive) in [7], 0.437 in [8], -0.324 in assay [9] and 0.544 (inactive) in assay [10].
As for `O=C1O[C@@H](c2ccccc2)[C@@H](c2ccccc2)N2[C@@H](c3ccc(OCCO)cc3)[C@]3(C(=O)Nc4ccc(C#CCCO)cc43)[C@@H](C(=O)N3CCCCCCC3)[C@H]12`, the z-score was 0.819 in [1]; 1.02 in assay [2]; 0.874 in assay [3]; 0.206 in assay [4]; 0.269 in [5]; 0.523 in [6]. The z-score in [7] was -0.564 (inactive); in [8], -0.974; in assay [9], -0.399; in assay [10], 0.932 (inactive).
Consider `CC(C)NC(=O)[C@@]1(C)c2ccccc2C(=O)N(Cc2cc(F)cc(C(F)(F)F)c2)[C@H]1c1ccc(CO)cc1`, for which the z-score in assay [1] was 0.0549; in assay [2] it was -0.866; in assay [3] it was -0.135; in assay [4], -0.0517; in assay [5] it was 0.223; in assay [6] it was 0.863. Also, the z-score in [7] was -0.327 (inactive); in assay [8] it was 0.102; in assay [9] it was -0.542; in assay [10], 0.166 (inactive).
For `CO[C@@H]1COC(=O)[C@H](C)NC(=O)[C@@H](C)COC(=O)CCC[C@H]1C`, the z-score was -0.0857 in assay [1]; -0.459 in assay [2]; -0.735 in assay [3]; -0.3 in assay [4]; -1.38 in [5]; -0.85 in assay [6]. In addition, the z-score in assay [7] is -0.788 (inactive); in [8], 0.706; in assay [9], -0.626; in [10], -0.0213 (inactive).
Take `CC(=O)OC[C@H]1O[C@@H](ON=C[C@@H](C)[C@H](OCc2ccccc2)C(C)C)[C@H](OC(C)=O)[C@@H](OC(C)=O)[C@@H]1OC(C)=O`: the z-score is 0.605 in [1]; -0.466 in assay [2]; 0.471 in [3]; 0.614 in assay [4]; 0.048 in assay [5]; -0.148 in [6]. Besides, the z-score was 0.0097 (inactive) in assay [7], 0.386 in [8], -0.863 in assay [9] and -1.23 (inactive) in assay [10].
With `CCOC(=O)C[C@H]1[C@H](OC(=O)c2cc3ccccc3oc2=O)[C@@H](NC(=O)c2ccc3ccccc3n2)c2cc(OCCCO)ccc2N1C(=O)c1ccccc1`, the z-score is 0.321 in [1]; 2.22 in assay [2]; 0.11 in assay [3]; 0.204 in assay [4]; -0.785 in [5]; -0.187 in assay [6]. The z-score in assay [7] is -0.408 (inactive); in [8], -0.264; in assay [9] it was -0.0996; in assay [10] it was -0.881 (inactive).
On to `O=C1CCCC=C1C(O)CCOCc1ccccc1` (stereo not given), for which the z-score is -0.43 in assay [1]; 0.0411 in assay [2]; -0.457 in [3]; -1.42 in [4]; 0.452 in [5]; -0.667 in assay [6]. Also, the z-score in [7] was 0.0503 (inactive); in assay [8] it was 0.215; in assay [9], 0.527; in [10] it was -0.323 (inactive).
Consider `Cc1cc2c(c(=O)o1)[C@H](O)[C@H]1O[C@H]1C2=O`, for which the z-score is -0.728 in [1]; 0.287 in assay [2]; -1.03 in [3]; -3.45 in assay [4]; -2.96 in assay [5]; -1.31 in assay [6]. The z-score in [7] was -0.883 (inactive); in assay [8], 0.433; in assay [9], -1.12; in [10], -0.506 (inactive).
For the compound `CO[C@H]1COC(=O)[C@H](C)NC(=O)[C@@H](C)COC(=O)CC=C[C@@H]1C`, the z-score in assay [1] is -0.0101; in assay [2] it was 0.0176; in [3], -0.368; in assay [4], -0.303; in assay [5], 0.693; in [6], -0.176. Also, the z-score in assay [7] is -1.32 (inactive); in [8], -0.282; in assay [9], -0.863; in [10], -0.162 (inactive).
In the case of `CCOC(=O)NN=C1C[C@@H](O)[C@@H](O)[C@@H]2[C@@H]3C(=O)N(CC)C(=O)[C@@H]3CC[C@@H]12`, the z-score in assay [1] was 0.296; in [2], -0.538; in [3] it was 0.322; in assay [4], 0.0379; in assay [5] it was 0.288; in assay [6], -0.495. Moreover, the z-score in [7] is -0.852 (inactive); in [8], -0.151; in assay [9], -0.662; in assay [10], 0.45 (inactive).
